Hits are enriched below; roughly 19% of the tested compounds scored in any of these assays.
HT1080 IDH1KD tx: toxicity to HT-1080 IDH1 knockdown cells (counter line); Potency, µM (highest dose often 46.1 µM), without a hit: at the top dose activity, negative = toxicity, usual class: cytotoxic; HT-1080 IDH1 knockdown viability, ATP luminescence, 48 h; AID 686971; 2% of 360,000 active;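 also: potency is read from the fitted curve at half-maximal effect; 0% = DMSO wells and -100% = cell-free medium wells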
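Assay cells: HT-1080 with IDH1 knockdown, 750 per well, RPMI/5% FBS. Exposure: 48 h at 37 °C following 2 h pre-incubation. Read: CellTiter-Glo luminescence; fitted concentration-response, curve class assigned.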
TDP1 cell CPT: DT40-hTDP1 cell growth loss with CPT. Potency, µM (series often up to 46.2 µM), without a hit: at the top dose activity change, negative = growth inhibition, actives largely listed as inhibitors. 12% of 420,000 active. AID 686979. chicken DT40 Tdp1-/-;hTDP1 cells + 20 nM CPT, ATP luminescence, 48 h; also: potency is read from the fitted curve at half-maximal effect; nearly all actives have a fitted effect of over 55% in size
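Cell growth measured by CellTiter-Glo luminescence after a minimum 48 h, 37 C compound exposure with 20 nM CPT in Tdp1-knockout DT40 cells stably expressing hTDP1, seeded 400/well; qHTS titration format.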
HT1080-NT tox: kills 2HG-producing HT-1080-NT fibrosarcoma cells | HT-1080-NT fibrosarcoma viability, CellTiter-Glo ATP luminescence, 48 h | Potency, µM (highest dose often 46.1 µM), inactives show at the top dose activity, negative = less viability, usual class: cytotoxic | 1.6% of 360,000 active;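 also: NT is the 2HG producing partner of a matched IDH1 knockdown line; potency is read from the fitted curve at half-maximal effect; 0% = DMSO-treated cells and -100% = media-only wells without cells; nearly all actives have a fitted effect of over 55% in size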
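750 cells/well, RPMI + 5% FBS; 2 h settle, compound pin-transfer, 48 h at 37 degrees C. CellTiter-Glo 10 min RT, luminescence. Normalized to DMSO and media-only wells.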
TDP1 cell noCPT: qHTS for Inhibitors of human tyrosyl-DNA phosphodiesterase 1 (TDP1): qHTS in cells in absence of CPT. Potency, µM (highest dose often 46.2 µM), inactives show at the highest dose activity change, negative = growth inhibition, usual class: inhibitors. DT40 Tdp1-/- hTDP1 cells, no CPT, ATP luminescence, 48 h. 15% of 420,000 active; also: potency is read from the fitted curve at half-maximal effect; nearly all actives have a fitted effect of over 55% in size
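Cells were dispensed at 400 per well, compounds added by pin tool, plates incubated ≥48 hr at 37 °C, then CellTiter-Glo added for 30 min at room temperature before luminescence reading. Line: DT40 Tdp1-/- complemented with hTDP1; camptothecin omitted.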
IL1B secr inh: inflammasome signaling inhibition, IL-1 beta readout | THP-1 LPS/ATP IL-1B secretion, AlphaLISA, 16 h; active compounds read low | 4.7% of 360,000 active | activity change, % at 57.5 µM | AID 743279; in the data active = activity change below about -50%; inconclusive = mostly about -30% to -49%
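Secreted IL-1B measured by AlphaLISA bead assay after 16 h compound exposure of THP-1 cells; compounds (final up to 57.5 uM) added 1 h before LPS (250 ng/mL) and ATP (1.25 mM) stimulation; lower signal means less secretion.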
ELG1 repair inh: ELG1-dependent DNA repair inhibition. HEK293T ELG1-luciferase reporter, luminescence, 16 h; DNA damage induced by 5-fluorouridine. Potency, µM (top dose mostly 46.1 µM), for inactives: top-dose activity change, negative = inhibition, hits mostly inhibitors. 2.3% of 330,000 active; also: potency is read from the fitted curve at half-maximal effect; nearly all actives have a fitted effect of over 55% in size
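HEK293T cells expressing luciferase-tagged ELG1 (2,000/well) received 5-Fluorouridine plus compound or DMSO for 16 hr at 37 °C. Luciferase was read by ONE-Glo luminescence after 30 min at room temperature.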
Starred values were filed as active, the others as inactive; ? = inconclusive; / = not tested or not shown. Unless noted, calls follow the shape of the dose curve; as a rule, active = well fitted curve in the direction sought with a large enough effect; inconclusive = small, poorly fitted or top-dose-only effect, or another doubt; inactive = no such curve, though single readings can be large; an effect the other way counts as inactive or inconclusive. Unless noted, % is scaled to controls: 0 for no effect and ±100 for the full control effect.

SMILES	HT1080 IDH1KD tx	TDP1 cell CPT	HT1080-NT tox	TDP1 cell noCPT	IL1B secr inh	ELG1 repair inh
CC(=O)NC(c1cccc(F)c1)c1nc(-c2csc3ccccc23)cs1 (stereo unspecified)	-16%	23µM*	-24%	?	-11	/
COc1cc(CNc2nc3ccccc3n2Cc2ccccc2)ccc1O	-9%	-30%	-1%	?	3	/
CCOc1ccc(NC(=O)C2CC(=O)N(c3ccc(C(C)C)cc3)C2)cc1 (stereo unspecified)	/	-2%	/	-4%	/	/
CC1CCCN(C(=O)Cn2nnc(-c3ccc(N(C)C)cc3)n2)C1 (stereo unspecified)	-1%	5%	2%	-22%	8	14%
CCCc1ccc(C(=O)N2CCN(c3ccccc3OCC)CC2)cc1	-8%	?	-11%	?	17	-11%
CC12CCC(=O)N1C(C(=O)Nc1ccc(Cl)c(Cl)c1)CS2 (stereo unspecified)	-20%	14%	-15%	-26%	-50*	-3%
COc1ccc(Cl)cc1NC(=O)Cn1c(=O)n(Cc2ccc(F)cc2)c(=O)c2cccnc21	/	?	/	9.2µM*	/	/
Cc1cn([C@H](C(=O)NCCCCCCCCCCC(=O)N2CCN(C(=O)OC(C)(C)C)CC2)[C@@H](C)O)nn1	-7%	23µM*	-3%	16µM*	32	?
Cc1ccc(NC(=O)CN(C)C(=O)COC(=O)/C=C/c2cccs2)cc1	5%	14%	1%	-23%	-97*	-6%
O=C(NCc1ccc(Cl)cc1)C(=O)Nc1ccc(Br)cc1	/	0%	/	-3%	/	/
CCCCCC(O)(c1ccc(OC)cc1)C(CN1CCOCC1)c1ccccc1 (stereo unspecified)	?	16µM*	?	10µM*	-30	-8%
COc1ccc(NC(=O)NCCCN2CCN(c3cc(C)ccc3C)CC2)cc1	?	8.2µM*	?	8.2µM*	-28	-14%
CCOC(=O)CNC(=O)CSc1cn(CC(=O)N2CCCCCC2)c2ccccc12	/	1%	/	-8%	/	/
CCN(CC)c1ccc(N)cc1	15µM*	1.8µM*	8.2µM*	1.6µM*	-66*	?
COc1cccc2sc3ccc(C#CC4(O)CCCCC4)cc3c(=O)c12	-27%	?	?	?	-57*	?
O=C(COC(=O)c1cc(S(=O)(=O)N2CCCCC2)ccc1N1CCOCC1)c1ccc(Cl)cc1	1%	?	1%	?	0	?
COc1ccc(CNC(=O)[C@@H](NC(=O)C2CCN(C(=O)[C@@H](N)Cc3ccccc3)CC2)C(C)C)cc1	-3%	-2%	-4%	-13%	-6	17%
COc1ccc(C(C(=O)NC(C)(C)C)n2c(=O)c(-c3ccco3)nc3ccccc32)cc1 (stereo unspecified)	?	?	-21%	23µM*	-18	/
Cc1cc(C(c2ccc(O)cc2)c2cc(C)c(O)cc2C)c(C)cc1O	?	?	?	-5%	-82*	7%
Cc1noc(C)c1NC(=O)N(C)C[C@H]1Oc2ccc(NC(=O)Nc3ccccc3)cc2C(=O)N([C@H](C)CO)C[C@@H]1C	4%	9%	2%	-1%	43	?
CCCC(O)(CCC)C(=O)NN1CCCCC1	4%	23µM*	24%	?	20	10%
COc1ccc(C2C(C#N)=C(N)Oc3cc(O)ccc32)cc1OC (stereo unspecified)	-12%	?	-1%	-25%	-22	?
Cc1ccc(C(=O)Nc2ccccc2N2CCN(C(=O)C(C)C)CC2)cc1C	-23%	?	-22%	13µM*	-22	0%
Nc1nonc1NC(=O)NN=C1CCCCC1	2%	1%	-5%	-6%	14	8%
CC(OC(=O)c1cc[n+]([O-])cc1)C(=O)Nc1ccc(Cl)cn1 (stereo unspecified)	6%	-8%	?	-10%	24	0%

Screening results (PubChem BioAssay)
